Eight molecules from PubChem BioAssay (NCI) can be followed below.

Compounds without any hit were thinned out: in the full panel of roughly 83,000, 20% have a hit.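 How to read the values: 0–100, growth inhibition (40 = 60% inhibited); 0, no net growth; -100 to 0, cell death (-40 = 40% of starting cells died; -100 = all dead).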 Values without a mark were called inactive. Active and inactive are the calls of the source. How the source made its calls: active means growth percent below 10; inactive means the rest.

Some test systems named below: SR leukemia; OVCAR-8 ovarian; OVCAR-5 ovarian; OVCAR-4 ovarian; SK-OV-3 ovarian; IGROV1 ovarian; OVCAR-3 ovarian; HS 578T breast; NCI/ADR-RES ovarian; T-47D breast; BT-549 breast; SW-620 colon; MCF7 breast; HCT-116 colon; HCC-2998 colon; KM12 colon; MDA-MB-435 melanoma; RPMI-8226 leukemia.
Common to all, as to experiment: NCI-60 one-dose screen, 48 h (100 = growth as untreated, 0 = no growth, -100 = all killed)
Common to all, as to conditions: 10 µM unless noted

For the molecule `COc1cccc(-c2nc3sccn3c2-c2ccnc(NCCCNS(=O)(=O)c3ccccc3)c2)c1`, the growth was 53.7% in the assay on SR leukemia; 17.6% in the assay with OVCAR-8 ovarian; 92% in the assay with OVCAR-5 ovarian; 27.6% in the assay on OVCAR-4 ovarian; 79.2% in the assay with SK-OV-3 ovarian; 39.6% with IGROV1 ovarian. Besides, the growth is 38.7% in the assay with OVCAR-3 ovarian; 66.8% in the assay with HS 578T breast; 12.7% with NCI/ADR-RES ovarian; -8.88% (active) with T-47D breast; 2.07% (active) in the assay on BT-549 breast; 59% in the assay with SW-620 colon. Also, the growth in the assay on MCF7 breast is 46.2%; with HCT-116 colon it was 12.2%; with HCC-2998 colon, 67.4%; in the assay on KM12 colon it was 29.2%.
With `CCOC(=O)c1nc(Nc2cc(C)[nH]n2)c2ccccc2n1`, the growth was 81.1% with SR leukemia; 111% in the assay with OVCAR-8 ovarian; 103% in the assay on OVCAR-5 ovarian; 75.8% in the assay on SK-OV-3 ovarian; 76.2% in the assay with IGROV1 ovarian; 97.7% with OVCAR-3 ovarian. Also, the growth with HS 578T breast was 71.4%; with NCI/ADR-RES ovarian, 114%; in the assay with T-47D breast, 82.3%; with BT-549 breast, 96.8%; with MDA-MB-435 melanoma, 96.8%; with SW-620 colon it was 104%. For the same molecule, the growth was 81.5% in the assay with MCF7 breast, 76.6% in the assay with HCT-116 colon, 107% with HCC-2998 colon and 36.9% with KM12 colon.
Regarding `CN1CCN(c2ccc3nc(-c4ccc5nc(-c6ccc(OCCC(C)(C)C)cc6)[nH]c5c4)[nH]c3c2)CC1`, the growth was -50.1% (active) in the assay with RPMI-8226 leukemia; -48.9% (active) in the assay with OVCAR-8 ovarian; -2.35% (active) with OVCAR-5 ovarian; 81.2% with OVCAR-4 ovarian; 88.8% in the assay with SK-OV-3 ovarian; 77.7% with IGROV1 ovarian. Further, the growth was -83.6% (active) in the assay on OVCAR-3 ovarian; 52.1% in the assay with HS 578T breast; 88% in the assay on NCI/ADR-RES ovarian; 73.4% in the assay with T-47D breast; 72.4% in the assay on BT-549 breast; -37.8% (active) with MDA-MB-435 melanoma. Besides, the growth in the assay with SW-620 colon was -82.6% (active); in the assay with MCF7 breast, -61.3% (active); in the assay on HCT-116 colon, -95% (active); in the assay on HCC-2998 colon, -64.6% (active); in the assay with KM12 colon, -60.6% (active).
For the molecule `O=C(/C=C/c1ccc(Cl)cc1)c1ccc(O)c(CN2CCN(c3cc4c(cc3F)c(=O)c(C(=O)O)cn4C3CC3)CC2)c1`, the growth was 16.5% in the assay on RPMI-8226 leukemia; 27.4% in the assay on OVCAR-8 ovarian; 77.5% in the assay on OVCAR-5 ovarian; 89.2% in the assay on OVCAR-4 ovarian; 73.8% in the assay on SK-OV-3 ovarian; 51.6% in the assay with IGROV1 ovarian. Further, the growth in the assay on OVCAR-3 ovarian is 73.9%; in the assay on HS 578T breast, 47%; in the assay on NCI/ADR-RES ovarian, 65.7%; in the assay with T-47D breast it was 53.4%; with BT-549 breast, 46.3%; in the assay with MDA-MB-435 melanoma, 52%. Also, the growth in the assay on SW-620 colon was 47.8%; in the assay on MCF7 breast, 45.6%; in the assay with HCT-116 colon, 12.6%; in the assay with HCC-2998 colon it was 59.4%; with KM12 colon it was 59.3%.
In the case of `O=C(CO[N+](=O)[O-])Nc1ccc(C(=O)/C=C/c2ccc3c(c2)OCO3)cc1`, the growth was 46.8% in the assay on RPMI-8226 leukemia; 75.8% with OVCAR-8 ovarian; 96.5% in the assay on OVCAR-5 ovarian; 96.1% in the assay on OVCAR-4 ovarian; 111% with SK-OV-3 ovarian; 48.3% in the assay on IGROV1 ovarian. Besides, the growth is 80.6% in the assay with OVCAR-3 ovarian; 103% with HS 578T breast; 84.5% with NCI/ADR-RES ovarian; 83% with T-47D breast; 87.6% with BT-549 breast; 62.6% in the assay on MDA-MB-435 melanoma. The growth with SW-620 colon was 47.8%; in the assay with MCF7 breast, 26.2%; with HCT-116 colon, -5.9% (active); in the assay on HCC-2998 colon it was 69.2%; with KM12 colon it was 35.9%.
Regarding `CC[C@H](Nc1nc(N)nc(C)c1C#N)c1nc2cccc(NCc3ccc(C(=O)NO)cc3)c2c(=O)n1-c1ccccc1`, the growth with RPMI-8226 leukemia is 4.78% (active); in the assay with OVCAR-8 ovarian, -25.7% (active); in the assay on OVCAR-5 ovarian, 16.8%; in the assay with OVCAR-4 ovarian, 15.5%; in the assay on SK-OV-3 ovarian it was -12% (active); in the assay on IGROV1 ovarian it was -50.5% (active). The growth in the assay with OVCAR-3 ovarian was 0.5% (active); with HS 578T breast, -8.46% (active); in the assay with NCI/ADR-RES ovarian, 74.7%; with T-47D breast it was -8.21% (active); with BT-549 breast it was 20.9%; in the assay with MDA-MB-435 melanoma it was -1.57% (active). Further, the growth with SW-620 colon was -16.4% (active); with MCF7 breast, 5.7% (active); in the assay on HCT-116 colon, -50.5% (active); in the assay with HCC-2998 colon, 28.3%; with KM12 colon, 0.659% (active).
As for `CC(C)(C)c1nn(-c2ccccc2)c2c1CC1(CN2Cc2ccc3c(c2)OCO3)C(=O)c2ccccc2C1=O`, the growth with RPMI-8226 leukemia was 85.8%; in the assay on OVCAR-8 ovarian, 89.2%; in the assay with OVCAR-5 ovarian it was 105%; with OVCAR-4 ovarian it was 123%; with SK-OV-3 ovarian it was 115%; in the assay on IGROV1 ovarian it was 96.6%. The growth in the assay with OVCAR-3 ovarian is 123%; in the assay with HS 578T breast it was 120%; in the assay with NCI/ADR-RES ovarian it was 101%; in the assay on T-47D breast, 94.6%; in the assay with BT-549 breast, 101%; in the assay on MDA-MB-435 melanoma it was 106%. Moreover, the growth in the assay with SW-620 colon is 101%; in the assay with MCF7 breast, 97.9%; in the assay with HCT-116 colon it was 88.9%; in the assay with HCC-2998 colon it was 96.9%; in the assay with KM12 colon it was 105%.
In the case of `COc1ccc(C(=O)/C=C/c2c[n+](=O)c3ccc(F)cc3n2[O-])cc1`, the growth in the assay with RPMI-8226 leukemia is 109%; with OVCAR-8 ovarian, 83.5%; in the assay on OVCAR-5 ovarian it was 97.2%; in the assay on OVCAR-4 ovarian it was 106%; in the assay with SK-OV-3 ovarian, 106%; with IGROV1 ovarian, 133%. Also, the growth in the assay on OVCAR-3 ovarian was 102%; in the assay on HS 578T breast, 102%; with NCI/ADR-RES ovarian, 101%; with T-47D breast it was 93.1%; with BT-549 breast, 103%; with MDA-MB-435 melanoma, 119%. Further, the growth was 109% in the assay with SW-620 colon; 98.9% with MCF7 breast; 103% in the assay on HCT-116 colon; 104% in the assay with HCC-2998 colon; 113% in the assay on KM12 colon.
